In the supplement of paper PMC10849652:
Targets with a hit are over-represented here; the source holds about 8,800 in all. About 0.5% of all pairs of compound and target were hits. A number with no mark means an inactive call.

Columns and labels:
Assay in all cases: log2 fold change, soluble protein after heating vs DMSO (PISA); higher = thermal stabilisation; K562 lysate, 10 uM; active = over 0.2 and 3.5 SD of the protein, either way, in both replicates (recomputed)
nilotinib = compound: Cc1cn(-c2cc(NC(=O)c3ccc(C)c(Nc4nccc(-c5cccnc5)n4)c3)cc(C(F)(F)F)c2)cn1 [nilotinib]
How it was run: (§1)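 The values are log-two fold changes in thermal stability compared with solvent controls and come from duplicates. They were obtained by TMTpro 16plex LC-MS/MS, with channel sums equalised, on the supernatant after 21,000xg for 90 min. That supernatant came from crude K562 extract at 1 mg/mL protein treated with 10 μM compound for 30 min, heated for 3 min across 48°C-58°C, pooled and brought to 0.5% NP-40 at 4°C.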

[1] = compound: Cc1nc(Nc2n[nH]c3c2CN(C(=O)N[C@H](CN(C)C)c2ccccc2)C3(C)C)c2sccc2n1
How it was run: as §1

dasatinib = compound: Cc1nc(Nc2ncc(C(=O)Nc3c(C)cccc3Cl)s2)cc(N2CCN(CCO)CC2)n1 [dasatinib]
How it was run: as §1

[2] = compound: Cc1ncc(-c2ccnc(Nc3ccc(S(C)(=O)=O)cc3)n2)n1C(C)C
How it was run: as §1

[3] = compound: Cn1cc(-c2ccc3c(c2)CCN3C(=O)Cc2cccc(C(F)(F)F)c2)c2c(N)ncnc21
How it was run: as §1

quisinostat = compound: Cn1cc(CNCC2CCN(c3ncc(C(=O)NO)cn3)CC2)c2ccccc21 [quisinostat]
How it was run: as §1

tipifarnib = compound: Cn1cncc1[C@@](N)(c1ccc(Cl)cc1)c1ccc2c(c1)c(-c1cccc(Cl)c1)cc(=O)n2C [tipifarnib]
How it was run: as §1

[4] = compound: NC(=O)Nc1cc(-c2cccc(F)c2)sc1C(=O)N[C@H]1CCCNC1
How it was run: as §1

[5] = compound: NC(=O)c1cnc(N[C@@H]2CCCC[C@@H]2N)nc1Nc1cccc(-n2nccn2)c1
How it was run: as §1

[6] = compound: NC1(c2ccc(-c3nc4ccn5c(=O)[nH]nc5c4cc3-c3ccccc3)cc2)CCC1
How it was run: as §1

UniProt Q8WU79, sequence (Q8WU79 whole entry, looked up): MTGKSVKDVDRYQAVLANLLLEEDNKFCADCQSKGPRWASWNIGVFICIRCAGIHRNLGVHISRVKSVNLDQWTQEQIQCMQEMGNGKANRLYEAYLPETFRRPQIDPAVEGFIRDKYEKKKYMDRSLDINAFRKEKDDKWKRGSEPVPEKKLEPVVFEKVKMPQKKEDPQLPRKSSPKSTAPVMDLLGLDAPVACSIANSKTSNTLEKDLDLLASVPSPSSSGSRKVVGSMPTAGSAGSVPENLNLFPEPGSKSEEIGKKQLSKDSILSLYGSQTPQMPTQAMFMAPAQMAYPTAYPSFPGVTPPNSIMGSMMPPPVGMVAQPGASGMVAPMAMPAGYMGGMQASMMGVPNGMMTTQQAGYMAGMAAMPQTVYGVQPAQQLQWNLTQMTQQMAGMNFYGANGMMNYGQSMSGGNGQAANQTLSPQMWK
UniProt P35610, sequence (P35610 whole entry, looked up): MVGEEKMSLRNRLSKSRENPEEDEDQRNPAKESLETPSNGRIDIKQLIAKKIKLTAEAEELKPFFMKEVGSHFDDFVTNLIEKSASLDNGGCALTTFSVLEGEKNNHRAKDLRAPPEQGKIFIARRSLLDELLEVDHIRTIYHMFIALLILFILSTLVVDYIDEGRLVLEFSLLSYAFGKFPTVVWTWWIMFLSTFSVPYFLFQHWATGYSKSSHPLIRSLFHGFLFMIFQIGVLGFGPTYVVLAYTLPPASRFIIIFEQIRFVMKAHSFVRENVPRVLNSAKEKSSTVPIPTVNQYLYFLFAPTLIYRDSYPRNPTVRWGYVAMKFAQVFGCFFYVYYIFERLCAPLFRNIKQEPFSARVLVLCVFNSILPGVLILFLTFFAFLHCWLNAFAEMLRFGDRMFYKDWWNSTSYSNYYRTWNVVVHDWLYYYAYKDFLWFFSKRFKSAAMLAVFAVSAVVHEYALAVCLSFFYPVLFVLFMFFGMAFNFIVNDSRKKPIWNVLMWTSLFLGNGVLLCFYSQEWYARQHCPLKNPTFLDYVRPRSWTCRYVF
UniProt O75528, sequence (O75528 whole entry, looked up): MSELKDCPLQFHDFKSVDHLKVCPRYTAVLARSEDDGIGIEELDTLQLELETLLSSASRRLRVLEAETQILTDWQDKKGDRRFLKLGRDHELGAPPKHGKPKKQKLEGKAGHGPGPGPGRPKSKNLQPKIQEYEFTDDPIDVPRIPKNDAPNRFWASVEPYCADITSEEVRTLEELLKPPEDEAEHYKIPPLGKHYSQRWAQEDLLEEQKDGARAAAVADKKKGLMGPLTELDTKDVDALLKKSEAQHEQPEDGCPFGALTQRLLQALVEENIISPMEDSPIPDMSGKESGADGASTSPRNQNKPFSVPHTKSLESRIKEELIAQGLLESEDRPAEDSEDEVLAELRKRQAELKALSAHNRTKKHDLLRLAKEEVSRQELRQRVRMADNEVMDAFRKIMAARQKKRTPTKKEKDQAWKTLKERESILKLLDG
UniProt Q13487, sequence (Q13487 whole entry, looked up): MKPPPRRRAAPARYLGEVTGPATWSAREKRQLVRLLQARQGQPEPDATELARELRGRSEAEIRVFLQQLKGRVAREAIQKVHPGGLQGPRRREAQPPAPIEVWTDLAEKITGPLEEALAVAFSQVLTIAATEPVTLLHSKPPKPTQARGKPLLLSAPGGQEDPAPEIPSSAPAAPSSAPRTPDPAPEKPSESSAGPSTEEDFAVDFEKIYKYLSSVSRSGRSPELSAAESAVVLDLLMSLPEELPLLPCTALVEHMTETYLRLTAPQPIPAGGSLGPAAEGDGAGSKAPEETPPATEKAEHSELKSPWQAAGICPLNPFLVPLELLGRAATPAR
UniProt Q9Y6J9, sequence (Q9Y6J9 whole entry, looked up): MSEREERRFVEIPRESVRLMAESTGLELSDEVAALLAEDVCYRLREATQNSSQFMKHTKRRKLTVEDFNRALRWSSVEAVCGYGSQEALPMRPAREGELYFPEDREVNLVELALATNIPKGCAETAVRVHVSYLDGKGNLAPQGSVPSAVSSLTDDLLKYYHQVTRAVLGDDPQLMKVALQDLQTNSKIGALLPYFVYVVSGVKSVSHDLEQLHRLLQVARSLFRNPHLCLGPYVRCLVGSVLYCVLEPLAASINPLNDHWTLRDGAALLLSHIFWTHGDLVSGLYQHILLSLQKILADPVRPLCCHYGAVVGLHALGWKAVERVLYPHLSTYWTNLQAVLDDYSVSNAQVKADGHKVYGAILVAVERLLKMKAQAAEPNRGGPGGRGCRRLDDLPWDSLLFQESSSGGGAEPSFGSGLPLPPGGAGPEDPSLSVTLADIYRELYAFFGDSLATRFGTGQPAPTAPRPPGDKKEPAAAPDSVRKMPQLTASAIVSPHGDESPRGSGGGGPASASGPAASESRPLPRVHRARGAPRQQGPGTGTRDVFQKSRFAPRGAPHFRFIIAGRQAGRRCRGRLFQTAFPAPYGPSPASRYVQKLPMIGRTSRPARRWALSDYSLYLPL
UniProt Q15796, sequence (Q15796 whole entry, looked up): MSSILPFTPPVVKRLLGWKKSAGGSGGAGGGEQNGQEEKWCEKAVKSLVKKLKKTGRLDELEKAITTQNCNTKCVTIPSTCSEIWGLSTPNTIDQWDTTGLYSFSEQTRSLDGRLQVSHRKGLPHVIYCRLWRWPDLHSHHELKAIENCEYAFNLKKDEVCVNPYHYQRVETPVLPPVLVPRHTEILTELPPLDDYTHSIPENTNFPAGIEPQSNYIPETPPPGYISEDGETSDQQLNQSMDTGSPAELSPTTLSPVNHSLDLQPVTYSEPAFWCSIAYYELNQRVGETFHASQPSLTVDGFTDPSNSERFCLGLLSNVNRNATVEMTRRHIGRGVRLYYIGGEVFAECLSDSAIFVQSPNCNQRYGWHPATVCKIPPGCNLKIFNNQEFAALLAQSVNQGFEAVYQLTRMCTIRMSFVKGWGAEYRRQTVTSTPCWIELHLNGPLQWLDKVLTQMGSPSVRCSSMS
UniProt Q9H7B4, sequence (Q9H7B4 whole entry, looked up): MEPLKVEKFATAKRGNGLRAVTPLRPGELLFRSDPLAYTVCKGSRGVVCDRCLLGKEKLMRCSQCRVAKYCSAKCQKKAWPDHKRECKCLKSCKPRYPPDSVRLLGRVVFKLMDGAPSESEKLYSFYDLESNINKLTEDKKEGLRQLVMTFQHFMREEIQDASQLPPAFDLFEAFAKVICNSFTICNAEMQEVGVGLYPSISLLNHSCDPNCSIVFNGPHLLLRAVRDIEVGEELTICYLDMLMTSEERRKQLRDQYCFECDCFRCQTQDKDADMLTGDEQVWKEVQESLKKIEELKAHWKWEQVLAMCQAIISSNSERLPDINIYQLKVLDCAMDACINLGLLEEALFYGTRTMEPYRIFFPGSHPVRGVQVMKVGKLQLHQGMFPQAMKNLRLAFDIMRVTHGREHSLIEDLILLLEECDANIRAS
UniProt Q7KZF4, sequence (Q7KZF4 whole entry, looked up): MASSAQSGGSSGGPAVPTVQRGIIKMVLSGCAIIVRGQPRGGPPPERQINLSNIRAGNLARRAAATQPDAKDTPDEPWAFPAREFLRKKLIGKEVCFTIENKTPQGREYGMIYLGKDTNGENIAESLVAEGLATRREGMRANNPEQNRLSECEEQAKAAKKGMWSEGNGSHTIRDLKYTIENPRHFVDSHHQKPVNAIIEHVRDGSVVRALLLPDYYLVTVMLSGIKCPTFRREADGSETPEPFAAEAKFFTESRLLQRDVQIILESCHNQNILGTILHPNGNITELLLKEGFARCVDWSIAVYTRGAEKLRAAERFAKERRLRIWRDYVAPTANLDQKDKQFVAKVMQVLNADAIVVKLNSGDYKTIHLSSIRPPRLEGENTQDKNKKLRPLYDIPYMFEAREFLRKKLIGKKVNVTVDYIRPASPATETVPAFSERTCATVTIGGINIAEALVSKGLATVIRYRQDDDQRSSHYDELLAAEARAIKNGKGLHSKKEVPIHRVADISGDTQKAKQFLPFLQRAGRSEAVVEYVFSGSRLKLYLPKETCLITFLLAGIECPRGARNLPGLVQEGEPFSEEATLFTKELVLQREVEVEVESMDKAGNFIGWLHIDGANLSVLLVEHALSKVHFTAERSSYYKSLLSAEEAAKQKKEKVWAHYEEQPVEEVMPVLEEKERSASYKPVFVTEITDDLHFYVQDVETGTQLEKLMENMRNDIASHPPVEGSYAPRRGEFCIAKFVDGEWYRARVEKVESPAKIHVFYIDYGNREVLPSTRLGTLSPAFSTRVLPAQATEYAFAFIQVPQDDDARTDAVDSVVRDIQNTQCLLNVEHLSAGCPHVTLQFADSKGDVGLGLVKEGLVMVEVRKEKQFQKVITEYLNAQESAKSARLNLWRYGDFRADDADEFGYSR
UniProt Q8WVK7, sequence (Q8WVK7 whole entry, looked up): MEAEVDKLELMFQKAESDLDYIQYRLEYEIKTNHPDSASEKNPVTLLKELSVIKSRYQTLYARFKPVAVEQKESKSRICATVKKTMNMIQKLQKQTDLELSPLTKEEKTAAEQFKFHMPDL
UniProt Q6P1M0, sequence (Q6P1M0 whole entry, looked up): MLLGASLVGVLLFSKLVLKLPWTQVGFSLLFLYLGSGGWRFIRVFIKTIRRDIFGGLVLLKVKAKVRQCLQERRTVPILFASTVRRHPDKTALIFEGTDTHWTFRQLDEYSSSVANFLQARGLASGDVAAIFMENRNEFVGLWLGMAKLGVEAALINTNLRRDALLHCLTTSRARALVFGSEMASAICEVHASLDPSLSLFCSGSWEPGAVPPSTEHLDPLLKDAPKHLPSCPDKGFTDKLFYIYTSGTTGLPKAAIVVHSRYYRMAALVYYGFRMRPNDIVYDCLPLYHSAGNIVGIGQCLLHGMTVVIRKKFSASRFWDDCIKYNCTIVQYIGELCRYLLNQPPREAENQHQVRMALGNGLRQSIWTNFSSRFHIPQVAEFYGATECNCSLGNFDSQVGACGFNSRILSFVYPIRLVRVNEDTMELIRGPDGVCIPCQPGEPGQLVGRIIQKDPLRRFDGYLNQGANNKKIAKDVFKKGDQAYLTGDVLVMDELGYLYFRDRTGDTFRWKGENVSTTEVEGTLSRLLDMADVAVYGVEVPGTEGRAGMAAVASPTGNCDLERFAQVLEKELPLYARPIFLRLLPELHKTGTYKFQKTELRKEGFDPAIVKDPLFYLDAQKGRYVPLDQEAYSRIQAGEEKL

| Target | log2 fold change (nilotinib) | log2 fold change [1] | log2 fold change (dasatinib) | log2 fold change [2] | log2 fold change [3] | log2 fold change (quisinostat) | log2 fold change (tipifarnib) | log2 fold change [4] | log2 fold change [5] | log2 fold change [6] |
| --- | --- | --- | --- | --- | --- | --- | --- | --- | --- | --- |
| SMAD2 (UniProt Q15796) | 0.025 | 0.116 | 0.006 | -0.059 | 0.011 | -0.012 | 0.055 | 0.038 | -0.015 | 0.042 |
| SKP2 (UniProt Q13309) | 0.047 | -0.044 | -0.004 | 0.003 | 0.045 | -0.193 | -0.035 | 0.295 | -0.015 | -0.044 |
| SKA2 (UniProt Q8WVK7) | -0.062 | 0.015 | 0.005 | 0.005 | 0.026 | 0.122 | -0.052 | -0.022 | 0.004 | -0.023 |
| SHCBP1 (UniProt Q8NEM2) | -0.051 | -0.024 | -0.071 | -0.043 | 0.026 | -0.019 | -0.035 | -0.009 | -0.019 | -0.016 |
| STUB1 (UniProt Q9UNE7) | 0.031 | -0.027 | -0.037 | 0.027 | 0.004 | -0.06 | -0.011 | 0.053 | 0.015 | 0.004 |
| TAF6L (UniProt Q9Y6J9) | -0.023 | 0.012 | -0.118 | 0.021 | 0.056 | 0.018 | -0.032 | 0.094 | 0.028 | 0.034 |
| SNRPF (UniProt P62306) | -0.044 | 0.063 | 0.005 | 0.013 | -0.156 | -0.276 | -0.037 | 0 | -0.044 | 0.013 |
| SNAPC2 (UniProt Q13487) | 0.066 | 0 | -0.24 | -0.067 | -0.122 | -0.021 | -0.106 | 0.029 |  | 0 |
| TADA3 (UniProt O75528) | -0.022 | -0.036 | -0.014 | -0.023 | 0.019 | -0.037 | -0.035 | 0.006 | 0.024 | -0.044 |
| TAPT1 (UniProt Q6NXT6) | 0.009 | 0.012 | 0.013 | 0.03 | -0.118 | -0.053 | 0.017 | -0.032 | 0.011 | -0.001 |
| SMYD3 (UniProt Q9H7B4) | 0.004 | 0.022 | -0.101 | 0.01 | -0.029 | -0.056 | 0.031 | 0.038 | 0.036 | -0.051 |
| SNX6, A0A0A0MRI2 | -0.021 | 0.009 | 0.003 | 0.03 | 0.027 | -0.003 | 0.007 | -0.015 | 0.016 | 0.016 |
| SND1 (UniProt Q7KZF4) | -0.008 | -0.011 | -0.028 | -0.024 | 0.038 | -0.033 | -0.003 | 0.05 | -0.007 | -0.017 |
| SLC29A2 (UniProt Q14542) | 0.083 | 0.095 | 0.029 | 0.058 | 0.037 | -0.242 | 0.048 | 0.088 | -0.037 | -0.021 |
| SLC27A4 (UniProt Q6P1M0) | -0.061 | 0.002 | 0.026 | -0.036 | 0.048 | -0.123 | 0.096 | 0.036 | -0.023 | 0.036 |
| SHKBP1 (UniProt Q8TBC3) | 0.055 | 0.098 | 0.117 | -0.072 | -0.011 | -0.039 | 0.088 | -0.016 | 0.007 | -0.096 |
| SSB (UniProt P05455) | -0.013 | -0.014 | -0.008 | 0.006 | -0.018 | 0.099 | 0.022 | 0.001 | -0.013 | 0.012 |
| SLC38A1 (UniProt Q9H2H9) | -0.001 | 0.007 | 0.001 | -0.002 | -0.041 | -0.123 | -0.032 | -0.015 | 0.001 | -0.024 |
| SMAP2 (UniProt Q8WU79) | -0.058 | 0.026 | -0.013 | 0.037 | 0.06 | 0.072 | -0.038 | 0.076 | 0.026 | 0.022 |
| SLC38A10 (UniProt Q9HBR0) | 0.072 | -0.073 | -0.009 | 0.05 | -0.031 | -0.013 | 0.047 | -0.039 | 0.01 | 0.023 |
| SOAT1 (UniProt P35610) | 0.313 (active) | -0.019 | 0.071 | -0.065 | -0.022 | -0.12 | 0.072 | -0.042 | 0.045 | -0.013 |
| SNRPD3 (UniProt P62318) | 0.028 | -0.006 | 0.016 | -0.034 | 0.009 | -0.002 | -0.002 | 0.029 | 0.004 | 0.001 |
| SNRNP40 (UniProt Q96DI7) | 0.018 | 0.03 | -0.007 | 0.019 | -0.004 | -0.027 | 0.012 | 0.013 | -0.012 | 0.002 |
| SNRPD2 (UniProt K7EJB5) | -0.081 | 0.005 | -0.026 | -0.094 | -0.084 | -0.267 | -0.075 | -0.082 | 0.044 | 0 |
| SH3BGRL2 (UniProt Q9UJC5) | -0.001 | -0.001 | 0.077 | -0.019 | -0.033 | -0.029 | 0.013 | 0.009 | -0.04 | 0.032 |
